# Compounds without any hit were thinned out: in the full panel of roughly 83,000, 20% have a hit.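 Treatment: one concentration, 48 hours, 96-well format. Scoring: percent growth, with anything below 10 considered active.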 Unmarked numbers belong to inactive results. Active and inactive are the calls of the source.
# Columns and labels:
# Test in all cases: NCI-60 one-dose screen, 48 h (100 = growth as untreated, 0 = no growth, -100 = all killed)
# Details in all cases: 10 µM unless noted
# [1] = tested on: NCI-H23 lung
# [2] = tested on: NCI-H226 lung
# [3] = tested on: NCI-H322M lung
# [4] = tested on: HOP-62 NSCLC
# [5] = tested on: NCI-H460 lung
# [6] = tested on: HOP-92 NSCLC
# [7] = tested on: NCI-H522 lung
# [8] = tested on: A549/ATCC NSCLC
# [9] = tested on: 786-0 renal
# [10] = tested on: COLO 205 colon
Compound,growth [1],growth [2],growth [3],growth [4],growth [5],growth [6],growth [7],growth [8],growth [9],growth [10]
C/C(=N/Nc1nc2ccccc2n1C)c1ccccn1,6.57% (active),-12.1% (active),14.7%,-7.45% (active),-23.3% (active),15.9%,-4.8% (active),4.01% (active),9.02% (active),-4.66% (active)
CCOCCc1c(O)nc(SC)[nH]c1=O,91.9%,92%,111%,93.3%,107%,99.1%,94.7%,103%,103%,105%
O=c1cc(/C=N\Nc2nc(-c3ccc(Cl)cc3Cl)cs2)c2cc(Cl)ccc2o1,85.3%,87.9%,95.3%,80.3%,96.1%,82.2%,88.6%,88.3%,96.9%,107%
CC(=O)O[C@@H]1C[C@]2(C)[C@H]3[C@H](O)C[C@@H]4C5=CC(C)(C)CC[C@]5(C)CC[C@@]4(C)[C@]3(C)CC[C@H]2C(C)(C)[C@H]1O,95.7%,99.4%,118%,101%,102%,115%,103%,94%,99.3%,117%
O=C(CCc1nnco1)c1nc2ccc([N+](=O)[O-])cc2[nH]1,86.3%,99.4%,99.1%,113%,108%,119%,101%,100%,111%,121%
COc1ccc(/C=C(/C(=O)N2CCN(Cc3ccccc3)CC2)c2cc(OC)c(OC)c(OC)c2)cc1O,81%,81.7%,91.2%,74.2%,58.4%,44.3%,44.8%,68%,87.6%,110%
O=C(CCc1nnc2sc(OCc3ccccc3)nn12)c1nc2ccc([N+](=O)[O-])cc2[nH]1,84.6%,94.8%,93.3%,102%,105%,106%,79.2%,94.3%,108%,99.5%
COCCc1n(Cc2ccc3ccccc3c2)c2ccccc2[n+]1Cc1ccc2ccccc2c1,-24.3% (active),-7.12% (active),5.25% (active),-19.1% (active),-65.3% (active),-53.1% (active),-54.4% (active),4.72% (active),-94.3% (active),-71% (active)
CC(=O)c1ccc(NC(=O)CSc2nnc(-c3cc(-c4ccc(Cl)cc4)nc4ccccc34)o2)cc1,61%,96.4%,97.8%,80.6%,46%,94.2%,60.9%,76.7%,63.5%,96.6%
O=[N+]([O-])c1ccc(N=Nc2c(O)c(N=Nc3cc([N+](=O)[O-])cc([N+](=O)[O-])c3O)cc(N=Nc3cc(S(=O)(=O)O)cc4cc(S(=O)(=O)O)cc(O)c34)c2O)cc1,96.4%,113%,89.3%,98.6%,105%,101%,86.6%,102%,103%,108%
Nn1c(SCC(=O)Nc2ccc(Cl)cc2)nnc1-c1cc(F)c(Cl)cc1Cl,93%,93.5%,80.2%,55.8%,90%,76.6%,66.1%,87.2%,93.4%,96.6%
CC1(C)CC[C@]2(c3nnc(-c4ccncc4)o3)CC[C@]3(C)C(=CC[C@@H]4[C@@]5(C)CCC(=O)C(C)(C)[C@@H]5CC[C@]43C)[C@@H]2C1,85.6%,64.9%,91.3%,87.6%,77.9%,92.2%,71.2%,73.7%,85%,85%
Cc1cnc(-c2ccc(-c3ccc(NC(=O)Nc4c(F)cc(F)cc4F)cc3F)c3c2C(=O)NC3)[nH]1,20.8%,65.6%,43.1%,53.2%,-29.5% (active),70.8%,37.2%,45.2%,23.1%,20.5%

# Reference: PubChem BioAssay (NCI)
